High-throughput results (PubChem BioAssay)
In the library only some 4.5% were active in any assay of this set; here they are far more common.
GRK2 inh: compounds blocking aptamer binding on GRK2 – biochemical, human GRK2, bead flow cytometry, HTS, primary screen; Beta-adrenergic receptor kinase 1 (Homo sapiens), P25098; FAM-aptamer displacement from GRK2; inhibition of aptamer binding, % at 10 µM; 0.59% of 330,000 active; AID 488847, 2010;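 active = inhibition of aptamer binding above 40%, roughly 3 SD of noise, on plates passing a quality check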;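 also: median bead fluorescence of bound FAM aptamer so fluorescent compounds give negative values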
Rce1 inhib: yeast Rce1p protease inhibitors, primary screen, biochemical, fluorescence, cell-free homogeneous. CAAX prenyl protease 2 (Saccharomyces cerevisiae (strain ATCC 204508 / S288c)), Q03530. yeast membranes, quenched prenylated peptide cleavage fluorescence. calls only. 0.27% of 290,000 active;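 active = fall in fluorescence gain of 50% or more versus controls, with final raw signal at or below 3038400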;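 also: plate controls were neutral control wells for no effect and wells lacking membranes for full effect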
Target sequence (Q03530 whole entry, looked up): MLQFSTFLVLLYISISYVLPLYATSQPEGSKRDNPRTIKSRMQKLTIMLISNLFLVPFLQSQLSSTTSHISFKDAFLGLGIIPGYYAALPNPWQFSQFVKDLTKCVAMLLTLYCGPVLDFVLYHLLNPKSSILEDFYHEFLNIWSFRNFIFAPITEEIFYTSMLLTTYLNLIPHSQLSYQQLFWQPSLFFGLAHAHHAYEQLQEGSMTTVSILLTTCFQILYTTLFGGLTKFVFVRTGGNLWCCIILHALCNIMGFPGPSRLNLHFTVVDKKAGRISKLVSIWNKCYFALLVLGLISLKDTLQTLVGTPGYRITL
Efflux pump inh: inhibitors of Candida efflux pumps in yeast, primary screen, S. cerevisiae, Nile Red, multiplex; S. cerevisiae Candida pump triplex; inhibition, % at 10 µM; 0.44% of 330,000 active;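 active = plate passing quality check with inhibition over a set limit, or well fluorescence over plate mean plus 4 SD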;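 also: Nile Red retained in pooled yeast measured as flow cytometry median fluorescence; 0% = buffer negative control and 100% = Enniatin B positive control; higher means more Nile Red kept so more efflux inhibition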
Rtt109 Vps75: inhibitors of C. albicans Rtt109/Vps75 HAT, primary screen, biochemical, ThioGlo CoA-SH fluorescence, plate reader. AID 540336, 2011. 0.16% of 330,000 active. Histone acetyltransferase RTT109 (Candida albicans (strain SC5314 / ATCC MYA-2876)), …. inhibition, % at 34.9 µM. purified Rtt109/Vps75, 4 h;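 active = inhibition of at least 50% in every replicate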
ALR H2O2 inh: inhibitors of human ALR sulfhydryl oxidase, primary screen, biochemical, H2O2 detection, HRP-luminol luminescence, single point; FAD-linked sulfhydryl oxidase ALR (Homo sapiens), P55789; inhibition, % (test concentration not listed); AID 485317, 2010; purified ALR, DTT oxidation; 3.8% of 290,000 active;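 active = mean replicate inhibition above about 79%, with every replicate also reaching it, limit read from the data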
Target sequence (P55789 whole entry, looked up): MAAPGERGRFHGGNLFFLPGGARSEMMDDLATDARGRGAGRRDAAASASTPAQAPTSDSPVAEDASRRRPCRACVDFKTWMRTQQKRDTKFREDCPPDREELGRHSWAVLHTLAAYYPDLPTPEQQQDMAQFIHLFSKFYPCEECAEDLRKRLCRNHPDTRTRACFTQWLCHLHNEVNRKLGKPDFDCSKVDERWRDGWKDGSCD
HDAC3 inh: HDAC3 deacetylase inhibitors, primary screen, biochemical, fluorescence, cell-free homogeneous | recombinant HDAC3, fluorogenic peptide/trypsin coupled | inhibition, % at 8.3 µM | 0.15% of 320,000 active | AID 2718, 2010; in the data active = inhibition above about 26%, passing the limit was not always enough
GRK2 CP1: GRK2 aptamer-displacing inhibitors, retest, confirmation, biochemical, cherry pick 1, bead flow cytometry. shares compounds with GRK2 inh. bead-bound GRK2, FAM-aptamer displacement. aptamer displacement, % at 10 µM. 4% of 2,000 active;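 active = aptamer displacement above 40%, near three times the noise of non-fluorescent compounds, on plates passing quality checks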;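 also: negative values mostly reflect intrinsic compound fluorescence rather than true enhancement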
FAM quench CP1: aptamer fluorescence quenching in GRK2 counter-screen; shares compounds with GRK2 inh; Carboxyfluorescein RNA aptamer on beads, flow cytometry quenching; hits give low values; AID 504580; fluorescence response (% of DMSO), % at 10 µM; 2,000 tested, under 10 active;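 active = compounds that quench the bead-bound fluorescent RNA probe, cutting fluorescence to under half of the solvent control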;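 also: counterscreen run without GRK2 so only probe quenching by compound is measured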
GRK2 CP2: GRK2 aptamer-displacing inhibitors, hit retest, confirmation, biochemical, cherry pick 2, bead flow cytometry; bead-bound GRK2, FAM-aptamer displacement; shares compounds with GRK2 inh; inhibition of aptamer binding, % at 10 µM; 360 tested, under 10 active;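 active = inhibition of aptamer binding above 40%, about triple the noise seen with nonglowing compounds, on plates passing quality control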;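 also: negative values mostly come from compounds that fluoresce themselves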
FAM quench SP: aptamer fluorescence quenching in GRK2 counter-screen; AID 588494; 360 tested, under 10 active; carboxyfluorescein RNA aptamer beads, flow cytometry quenching; hits give low values; shares compounds with GRK2 inh; fluorescence response vs DMSO, % at 10 µM;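 active = response vs DMSO under 50%, meaning signal dropped by over half, treated as fluorescence quencher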;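 also: labelled aptamer on streptavidin beads without GRK2 as a quench counter-screen; 100% = bead fluorescence of DMSO wells and lower means quenching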
An asterisk follows results filed as active; i = inactive; u = inconclusive; x = no result given.

SMILES | GRK2 inh | Rce1 inhib | Efflux pump inh | Rtt109 Vps75 | ALR H2O2 inh | HDAC3 inh | GRK2 CP1 | FAM quench CP1 | others
COc1ccc(F)cc1C1=CC(=O)C[C@H](c2ccc3c(c2)OCO3)C1 | 41* | x | 0 | -11 | 2 | 2 | 19 | 98
O=C1NCCCC2c3cc(O)c4ccccc4c3OC12N1CCCCC1 (centres undefined) | 8 | x | 0 | x | -4 | 3 | x | x
Nc1nc2c(ccc3ccccc32)s1 | 0 | i | 0 | 3 | 33 | -3 | x | x | GRK2 CP2=-20;FAM quench SP=101
O=C1CSc2cc(Cl)ccc2N1 | x | x | x | 7 | x | x | x | x
O=C1NC(=O)/C(=C\c2ccc(O)cc2O)S1 | 76* | i | 0 | 8 | 99* | u | 3 | 102
CC(=O)Nc1ccc(NC(=O)C(C)OC(=O)C2CCN(S(=O)(=O)c3cccs3)CC2)cc1 (centres undefined) | 0 | i | 0 | 0 | -1 | x | x | x
Cn1c(=O)[nH]c(=O)c2c1nc(SCCN1CCOCC1)n2Cc1ccccc1 | 89* | i | 0 | -1 | -2 | 1 | -2 | 104
O=C(NCc1cccs1)C1(S(=O)(=O)c2ccccc2)CC=CC1 | 0 | i | 0 | 0 | -6 | -3 | x | x | GRK2 CP2=6;FAM quench SP=97
COc1ccc(CCN2CC(C(=O)N(C)CCOc3ccccc3)CCC2=O)cc1 (centres undefined) | 0 | i | 0 | 5 | -15 | -4 | 2 | 96
Cc1cc(C)n(-c2nc3c(c(=O)[nH]c(=O)n3C)n2CC(O)COc2ccc(Cl)cc2Cl)n1 (centres undefined) | 72* | i | 0 | -1 | x | -2 | 3 | 96
C[C@@H](NC(=O)c1[nH]cnc1C(=O)Nc1cccc(Cl)c1)c1ccccc1 | 0 | x | 0 | -6 | -18 | 1 | -2 | 100
COc1ccc2nc(Nc3nc(CSc4nnnn4-c4ccccc4)cc(=O)[nH]3)nc(C)c2c1 | 46* | i | 0 | 1 | -5 | -2 | 0 | 109
CCC(C)(C)NC(=O)CN(Cc1cccs1)C(=O)C(=O)Nc1ccc2c(c1)OCCO2 | 74* | i | 0 | x | -3 | 5 | 2 | 88
CC(C)N1C(=O)c2ccccc2C1C(=O)NCCc1ccccc1 (centres undefined) | 11 | i | 0 | 1 | -25 | 13 | 1 | 95
CC(C)Cn1c(=O)c2ccccc2n2c(CCC(=O)NCC3CCCO3)nnc12 (centres undefined) | 0 | i | 0 | -12 | -3 | -16 | x | x
O=C(CSc1nc2[nH]ncc2c(=O)[nH]1)Nc1ccc(OC(F)(F)F)cc1 | 65* | i | 0 | 0 | 16 | -2 | -2 | 102
O=C1CC(c2ccccc2)c2cccc(F)c21 (centres undefined) | 1 | i | 0 | 1 | -2 | 9 | x | x
CNc1cc(N2CCN(S(=O)(=O)N(C)C)CC2)ccc1[N+](=O)[O-] | 73* | x | 0 | -9 | -9 | 3 | 4 | 94
C[C@@H]1C[C@H](Nc2ccccc2)c2ccccc2N1C(=O)c1cccnc1 | 0 | i | 0 | 6 | 27 | 5 | x | x
